This passage reports Potency and outcome results from PubChem BioAssay (Tox21).

Several values for one entry are separate records, joined by “and”; a condition that tells them apart may be missing. Identical values can stand only once. Activity calls are given as the source filed them. Unless noted, the call rests on the fitted dose curve; in most records, active means well fitted curve in the direction sought with a large enough effect in the repeat runs; inconclusive means weak or mixed curves; inactive means no such curve, though single readings can be large; an effect the other way counts as inactive or inconclusive.

The nature of assay [1]: qHTS assay to identify small molecule antagonists of the glucocorticoid receptor (GR) signaling pathway - cell viability counter screen (AID 720693; further: nearly all actives have a fitted effect of over 55% in size; further: potency means the concentration at half of the fitted maximal effect). (In general: qHTS replaces the single test concentration by a dilution series.)
A short description of assay [2]: qHTS assay for identifying genotoxic compounds that show differential cytotoxicity against isogenic chicken DT40 cell lines with known DNA damage response pathways - wild type cell line (AID 743012). Further: nearly all actives have a fitted effect of over 60% in size. Further: potency means the concentration at half of the fitted maximal effect. The essentials:
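300 wt DT40 cells/well; cpd (DMSO) pintool-transferred after ~0.5 h at 37 C/5% CO2; 40 h incubation; CellTiter-Glo added, 30 min RT; luminescence read.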

Assay [3] addresses Androgen receptor (Homo sapiens) (UniProt P10275). Put plainly: qHTS assay to identify small molecule agonists of the androgen receptor (AR) signaling pathway (AID 743036; active means well fitted activation curve with a large enough effect in the signal ratio in the repeat runs, with a control signal flat, not every such curve was filed as active; inconclusive means weak or mixed curves, or effect the other way; inactive means no such curve, though single readings can be large or run the other way; the % refers to the signal ratio). The essentials: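 Activation was read as beta-lactamase FRET signal from LiveBLAzer B/G substrate, added for 2 h at room temperature. Before that, GeneBLAzer AR-UAS-bla GripTite (HEK293) cells had 16 h compound exposure at 37C.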

Assay [4] has the same target. The assay is described as follows: qHTS assay to identify small molecule agonists of the androgen receptor (AR) signaling pathway using the MDA cell line (AID 743040; further: nearly all actives have a fitted effect of over 20% in size). The essentials:
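Luciferase read-out, ONE-Glo, 30 min RT. Cells: MDA-kb2 AR-luc, MMTV promoter with AR and GR response elements. Compound exposure 16 h, 37C, 0% CO2, after 5 h pre-incubation. qHTS agonist mode.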

Assay [5] in a line: qHTS assay to identify small molecule antagonists of the androgen receptor (AR) signaling pathway using the MDA cell line - cell viability counter screen (AID 743041; further: nearly all actives have a fitted effect of over 45% in size; further: potency means the concentration at half of the fitted maximal effect). The gist of the method: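 Cytotoxicity counter screen: MDA-kb2 AR-luc cells, compound + R1881, 16 h, 37C, 0% CO2; CellTiter-Fluor added at 15.5 h, fluorescence read after 30 min.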
Assay [6] concerns the target Androgen receptor (Homo sapiens) (UniProt P10275). The assay is described as follows: qHTS assay to identify small molecule antagonists of the androgen receptor (AR) signaling pathway using the MDA cell line (AID 743042; further: nearly all actives have a fitted effect of over 55% in size). The gist of the method:
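MDA-kb2 breast carcinoma cells carrying MMTV-luciferase (AR/GR responsive) were co-treated with compounds and the agonist R1881 for 16 h at 37C. Inhibition read as ONE-Glo luminescence; CellTiter-Fluor fluorescence measured in parallel for cytotoxicity.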

A short description of assay [7]: qHTS assay to identify small molecule antagonists of the thyroid receptor (TR) signaling pathway - cell viability counter screen (AID 743064). Further: nearly all actives have a fitted effect of over 50% in size. Further: potency means the concentration at half of the fitted maximal effect. The essentials: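 In-well cytotoxicity read by CellTiter-Fluor (30 min, 37 C) following 23.5 h exposure of GH3 cells bearing a TRE-luciferase sensor. Compounds were added alongside 1 nM (final) T3 to drive TR transactivation.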

Assay [8] in a line: qHTS assay to identify small molecule antagonists of the thyroid receptor (TR) signaling pathway (AID 743065). Further: nearly all actives have a fitted effect of over 55% in size. Further: potency means the concentration at half of the fitted maximal effect. The essentials: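 GH3.TRE-Luc rat pituitary cells (two TREs driving luciferase) were dosed with compound, then stimulated with 1 nM T3 (final) for 23.5 h at 37 C. ONE-Glo luminescence was the read-out, with CellTiter-Fluor fluorescence as the cytotoxicity counter-screen.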

For assay [9], the system named is thyroid hormone receptor (rat, GH3 cells). The assay is described as follows: qHTS assay to identify small molecule agonists of the thyroid receptor (TR) signaling pathway (AID 743066; calls by dose curve).
Assay [10] deals with Estrogen receptor (Homo sapiens) (UniProt P03372). Put plainly: qHTS assay to identify small molecule agonists of the estrogen receptor alpha (ER-alpha) signaling pathway (AID 743075; calls by dose curve;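 further: HEK293 GripTite cells with ER-alpha and UAS-driven beta-lactamase reporter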; further: potency means the concentration at half of the fitted maximal effect).
Estrogen receptor (Homo sapiens), sequence (P03372 whole entry, looked up): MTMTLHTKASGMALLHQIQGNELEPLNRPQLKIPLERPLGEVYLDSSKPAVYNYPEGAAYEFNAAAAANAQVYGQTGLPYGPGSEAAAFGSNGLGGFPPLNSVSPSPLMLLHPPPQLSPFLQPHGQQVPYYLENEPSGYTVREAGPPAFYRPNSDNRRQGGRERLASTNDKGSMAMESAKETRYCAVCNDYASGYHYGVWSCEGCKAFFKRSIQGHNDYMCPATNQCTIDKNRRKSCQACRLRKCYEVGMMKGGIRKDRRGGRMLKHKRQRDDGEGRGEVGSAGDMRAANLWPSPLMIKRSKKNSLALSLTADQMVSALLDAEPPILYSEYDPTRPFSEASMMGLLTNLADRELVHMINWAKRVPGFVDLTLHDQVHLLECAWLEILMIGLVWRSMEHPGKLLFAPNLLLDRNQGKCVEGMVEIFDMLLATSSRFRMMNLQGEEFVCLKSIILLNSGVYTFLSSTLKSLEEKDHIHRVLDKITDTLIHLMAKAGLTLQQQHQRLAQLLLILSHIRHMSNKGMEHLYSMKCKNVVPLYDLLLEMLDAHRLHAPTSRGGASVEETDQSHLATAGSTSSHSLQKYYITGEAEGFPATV
A short description of assay [11]: qHTS assay to identify small molecule antagonists of the estrogen receptor alpha (ER-alpha) signaling pathway using the BG1 cell line - cell viability counter screen (AID 743081).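 Further: compound given together with 17beta-estradiol as the ER stimulus; nearly all actives have a fitted effect of over 45% in size.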 Further: potency means the concentration at half of the fitted maximal effect.
Assay [12] has as its target Aromatase (Homo sapiens) (UniProt P11511). Put plainly: qHTS assay to identify aromatase inhibitors (AID 743083). Further: nearly all actives have a fitted effect of over 55% in size. Further: potency means the concentration at half of the fitted maximal effect.
The target of assay [13] is Estrogen receptor (Homo sapiens) (UniProt P03372). Put plainly: qHTS assay to identify small molecule antagonists of the estrogen receptor alpha (ER-alpha) signaling pathway (AID 743069; active means well fitted curve in the direction sought with a large enough effect in the signal ratio in the repeat runs, not every such curve was filed as active; inconclusive means weak or mixed curves, or effect the other way; inactive means no such curve, though single readings can be large or run the other way; the % refers to the signal ratio; further: potency means the concentration at half of the fitted maximal effect). The gist of the method:
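Beta-lactamase FRET fluorescence is read after 2 hr at room temperature with LiveBLAzer B/G substrate. Before that, ER-alpha-bla HEK293 cells sit 4 hr after plating, then receive compound plus 17beta-estradiol and incubate 18 hr at 37C.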

Assay [14] in a line: qHTS assay to identify small molecule antagonists of the estrogen receptor alpha (ER-alpha) signaling pathway using the BG1 cell line (AID 743080; calls by dose curve; further: nearly all actives have a fitted effect of over 25% in size; further: potency means the concentration at half of the fitted maximal effect). The gist of the method:
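Antagonist mode: compounds in DMSO were pinned onto BG1-Luc-4E2 cells alongside 17beta-estradiol agonist, incubated 21.5 h, and ERE-driven luciferase measured with ONE-Glo. Cytotoxicity was multiplexed using CellTiter-Fluor fluorescence.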

The nature of assay [15]: qHTS assay to identify aromatase inhibitors - cell viability counter screen (AID 743084). Further: potency means the concentration at half of the fitted maximal effect.
A short description of assay [16]: qHTS assay for identifying genotoxic compounds that show differential cytotoxicity against isogenic chicken DT40 cell lines with known DNA damage response pathways - Rev3 mutant cell line (AID 743014). Further: nearly all actives have a fitted effect of over 55% in size. Further: potency means the concentration at half of the fitted maximal effect.
Assay [17] can be described thus: qHTS assay for identifying genotoxic compounds that show differential cytotoxicity against isogenic chicken DT40 cell lines with known DNA damage response pathways - Rad54/Ku70 mutant cell line (AID 743015). Further: nearly all actives have a fitted effect of over 60% in size. Further: potency means the concentration at half of the fitted maximal effect.
Assay [18] can be described thus: qHTS assay to identify small molecule antagonists of the androgen receptor (AR) signaling pathway - cell viability counter screen (AID 743033; further: nearly all actives have a fitted effect of over 45% in size; further: potency means the concentration at half of the fitted maximal effect).
Assay [19] can be described thus: qHTS assay to identify small molecule antagonists of the estrogen receptor alpha (ER-alpha) signaling pathway - cell viability counter screen (AID 743074; calls by dose curve;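 further: HEK293 cells carrying ER-alpha-UAS-bla reporter stimulated with 17beta-estradiol; nearly all actives have a fitted effect of over 45% in size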; further: potency means the concentration at half of the fitted maximal effect).
Assay [20] has as its target Estrogen receptor (Homo sapiens) (UniProt P03372). The assay is described as follows: qHTS assay to identify small molecule agonists of the estrogen receptor alpha (ER-alpha) signaling pathway using the BG1 cell line (AID 743079). Further: nearly all actives have a fitted effect of over 20% in size.

Androgen receptor (Homo sapiens), sequence (P10275 whole entry, looked up): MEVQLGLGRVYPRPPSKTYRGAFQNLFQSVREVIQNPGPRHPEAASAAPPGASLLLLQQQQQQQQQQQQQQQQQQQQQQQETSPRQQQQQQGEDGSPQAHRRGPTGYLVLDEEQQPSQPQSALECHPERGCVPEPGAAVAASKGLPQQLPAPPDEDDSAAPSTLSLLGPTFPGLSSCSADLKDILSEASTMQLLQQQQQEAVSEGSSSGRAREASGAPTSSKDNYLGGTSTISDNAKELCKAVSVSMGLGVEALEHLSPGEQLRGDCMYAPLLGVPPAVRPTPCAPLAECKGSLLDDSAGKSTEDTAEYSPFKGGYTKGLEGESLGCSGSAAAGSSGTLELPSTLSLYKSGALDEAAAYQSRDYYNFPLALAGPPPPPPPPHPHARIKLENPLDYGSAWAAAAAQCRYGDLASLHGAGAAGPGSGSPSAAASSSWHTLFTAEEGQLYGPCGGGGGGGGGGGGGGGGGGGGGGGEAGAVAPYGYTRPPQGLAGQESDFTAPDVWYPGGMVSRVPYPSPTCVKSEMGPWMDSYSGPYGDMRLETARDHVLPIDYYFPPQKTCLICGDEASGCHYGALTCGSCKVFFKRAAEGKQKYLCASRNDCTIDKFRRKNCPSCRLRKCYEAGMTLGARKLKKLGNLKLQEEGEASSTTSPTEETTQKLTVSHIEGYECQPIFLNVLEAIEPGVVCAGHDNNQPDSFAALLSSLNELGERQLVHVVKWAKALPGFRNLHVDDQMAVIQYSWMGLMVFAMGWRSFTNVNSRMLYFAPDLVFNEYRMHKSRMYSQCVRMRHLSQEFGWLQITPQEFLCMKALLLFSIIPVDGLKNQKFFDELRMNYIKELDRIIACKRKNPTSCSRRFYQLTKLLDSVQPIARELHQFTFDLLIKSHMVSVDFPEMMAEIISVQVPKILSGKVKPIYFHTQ
Aromatase (Homo sapiens), sequence (P11511 whole entry, looked up): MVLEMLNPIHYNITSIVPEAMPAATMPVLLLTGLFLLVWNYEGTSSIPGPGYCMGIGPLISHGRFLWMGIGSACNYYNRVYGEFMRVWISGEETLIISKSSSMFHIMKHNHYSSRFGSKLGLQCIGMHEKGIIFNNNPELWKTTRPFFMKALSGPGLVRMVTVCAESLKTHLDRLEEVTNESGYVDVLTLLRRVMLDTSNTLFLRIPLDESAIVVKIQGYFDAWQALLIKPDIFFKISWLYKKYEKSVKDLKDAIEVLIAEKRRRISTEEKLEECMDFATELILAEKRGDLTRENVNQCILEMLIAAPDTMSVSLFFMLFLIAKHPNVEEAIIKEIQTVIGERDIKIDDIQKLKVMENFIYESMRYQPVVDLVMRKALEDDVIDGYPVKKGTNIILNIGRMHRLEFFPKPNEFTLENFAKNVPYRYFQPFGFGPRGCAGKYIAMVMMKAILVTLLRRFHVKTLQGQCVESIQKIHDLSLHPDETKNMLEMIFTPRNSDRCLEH

Turning to `CCN(CC)c1c([N+](=O)[O-])cc(C(F)(F)F)c(N)c1[N+](=O)[O-]`, the Potency result in assay [1], in assay [3], in assay [4], in [5], in assay [6] and in assay [7] was “inactive” in each case. In addition, the Potency entry in assay [8] and in assay [11] was “inactive” throughout. Moreover, the Potency in [2] is 19.3 µM (active); in assay [10], 38.9 µM [inconclusive] (active); in [12] it was 34.4 µM (active). The outcome in assay [9] was inactive.
`Oc1c(Cl)c(Cl)cc(Cl)c1Cl`: the Potency entry in assay [1], in assay [4], in assay [10] and in [15] was “inactive” each time. For the same molecule, the Potency is 66.7 µM (active) in assay [2], 23.7 µM (active) in [8], 15.1 µM [inconclusive] (active) in [13] and 74.8 µM (active) in [14]. For the same molecule, in assay [9], the outcome was inactive.
For `ClC(Cl)=C(Cl)Cl`, the Potency result in assay [1], in assay [16], in [17], in [18], in assay [5] and in assay [7] was “inactive” throughout. Also, the Potency result in [8], in assay [19], in [11], in assay [12] and in assay [15] was “inactive” in each case. Also, the result in [9] was inactive.
In the case of `CC(C)OC(=S)S`, the Potency entry in [1], in [5], in assay [7], in assay [13], in assay [19] and in assay [10] was “inactive” in each case. The Potency result in assay [14], in [11] and in assay [15] was “inactive” each time. The Potency is 27.3 µM (active) in assay [16], 24.3 µM (active) in assay [17] and 17.4 µM (active) in assay [18]. In addition, the molecule was classed as inactive in assay [9].
With `Clc1ccc(C(c2ccc(Cl)cc2)C(Cl)(Cl)Cl)cc1`, the Potency entry in assay [1], in assay [18], in assay [5], in assay [19], in assay [11] and in assay [12] was “inactive” each time. Also, the Potency entry in assay [15] is “inactive”. The Potency is 10.6 µM (active) and 7.75 µM (active) and 6.86 µM (active) in [16]; 23.7 µM (active) and 19.3 µM (active) in assay [17]; 18.8 µM (active) and 30.9 µM (active) and 30.6 µM (active) in assay [7]. Further, the result in assay [9] was inactive.
Regarding `CC(C)CCCCCOC(=O)c1ccccc1C(=O)OCCCCCC(C)C`, the Potency result in [1], in [2], in assay [17], in [18], in [5] and in assay [13] was “inactive” throughout. For the same molecule, the Potency entry in assay [19], in [10], in assay [20], in assay [14], in [11] and in [12] was “inactive” in each case. In addition, the Potency result in assay [15] is “inactive”. For the same molecule, in assay [9], the call was inactive.
Regarding `CN(C)C(=S)[S-].CN(C)C(=S)[S-].[Cu+2]`, the Potency in assay [1] was 2.67 µM (active); in [2], 14.9 µM (active); in assay [18], 2.99 µM (active); in [7], 1.49 µM (active); in assay [19], 6.7 µM (active); in [11], 1.49 µM (active). Besides, the Potency in assay [12] was 1.49 µM (active); in assay [15] it was 1.87 µM (active).
Turning to `C[C@]12CC[C@@H]3c4ccc(OC(=O)N(CCCl)CCCl)cc4CC[C@H]3[C@@H]1CC[C@@H]2O`, the Potency result in assay [1], in assay [2], in assay [18], in assay [5], in assay [7] and in [8] was “inactive” each time. The Potency entry in assay [19], in assay [11], in assay [12] and in [15] was “inactive” each time. The outcome in [9] was inactive.
For `O=[N+]([O-])c1cc(C(F)(F)F)c(Cl)c([N+](=O)[O-])c1Cl`, the Potency was 12.3 µM (active) in assay [1]; 0.486 µM (active) in assay [16]; 0.386 µM (active) in assay [17]; 21.9 µM (active) in assay [18]; 54.5 µM (active) in assay [5]; 0.611 µM (active) in [7]. Further, the Potency in assay [8] is 0.386 µM (active); in assay [19], 54.9 µM (active); in [11], 61.1 µM (active); in assay [12], 1.22 µM (active); in [15], 3.06 µM (active).
As to `Cc1cc(C)cc(OP(=O)(Oc2cc(C)cc(C)c2)Oc2cc(C)cc(C)c2)c1`, the Potency result in [1], in [16], in [17], in assay [18], in assay [7] and in assay [13] was “inactive” in each case. The Potency result in [19], in assay [10], in assay [20], in assay [14], in [11] and in assay [12] was “inactive” each time. Further, the Potency result in assay [15] was “inactive”. In addition, the molecule was called inactive in assay [9].
